The text below walks through data of ChEMBL document CHEMBL2218924, “A broad activity screen in support of a chemogenomic map for kinase signalling research and drug discovery” (Biochem J, 2013).

Assay [1] has as its target Tyrosine-protein kinase FRK (Homo sapiens) (UniProt P42685). The conditions noted are these: at 1 µM.
Assay [2] has the same target. The conditions noted are these: at 10 µM.
The target of assay [3] is T1, Phosphorylase b kinase gamma catalytic chain, liver/testis isoform (Homo sapiens) (UniProt P15735).
T1 sequence (whole entry): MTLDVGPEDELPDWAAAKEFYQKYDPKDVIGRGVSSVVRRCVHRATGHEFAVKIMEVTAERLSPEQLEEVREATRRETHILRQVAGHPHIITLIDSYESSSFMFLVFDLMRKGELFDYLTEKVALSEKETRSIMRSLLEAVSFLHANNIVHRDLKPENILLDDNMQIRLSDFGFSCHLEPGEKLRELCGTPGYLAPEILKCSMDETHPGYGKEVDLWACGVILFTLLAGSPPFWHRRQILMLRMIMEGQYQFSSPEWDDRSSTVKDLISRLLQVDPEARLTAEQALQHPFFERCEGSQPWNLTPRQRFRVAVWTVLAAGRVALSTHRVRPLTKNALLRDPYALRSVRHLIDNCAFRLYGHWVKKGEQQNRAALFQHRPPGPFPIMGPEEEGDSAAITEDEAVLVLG
The conditions noted are these: at 1 µM.

Assay [4] concerns the target T1, Phosphorylase b kinase gamma catalytic chain, liver/testis isoform (Homo sapiens). The following applies: at 10 µM.
For assay [5], the target named is Serine/threonine-protein kinase pim-1 (Homo sapiens) (UniProt P11309). The following applies: at 1 µM.
For assay [6] the target is unchanged. The following applies: at 10 µM.
The target in assay [7] is Serine/threonine-protein kinase pim-2 (Homo sapiens) (UniProt Q9P1W9). The following applies: at 1 µM.
Assay [8] has the same target. The conditions noted are these: at 10 µM.
The target in assay [9] is Serine/threonine-protein kinase pim-3 (Homo sapiens) (UniProt Q86V86). The conditions noted are these: at 1 µM.
For assay [10] the target is unchanged. The following applies: at 10 µM.

Chain of Serine/threonine-protein kinase pim-2 (Homo sapiens) (Q9P1W9 whole entry, looked up): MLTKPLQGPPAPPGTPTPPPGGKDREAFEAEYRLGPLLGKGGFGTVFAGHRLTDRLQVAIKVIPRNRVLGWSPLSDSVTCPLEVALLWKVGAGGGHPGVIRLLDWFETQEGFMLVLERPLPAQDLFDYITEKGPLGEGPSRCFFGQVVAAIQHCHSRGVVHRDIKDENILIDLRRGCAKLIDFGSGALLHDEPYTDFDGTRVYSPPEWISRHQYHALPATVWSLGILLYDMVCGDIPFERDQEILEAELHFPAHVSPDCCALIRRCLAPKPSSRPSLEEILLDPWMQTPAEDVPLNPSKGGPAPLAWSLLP
Chain of Tyrosine-protein kinase FRK (Homo sapiens) (P42685 whole entry): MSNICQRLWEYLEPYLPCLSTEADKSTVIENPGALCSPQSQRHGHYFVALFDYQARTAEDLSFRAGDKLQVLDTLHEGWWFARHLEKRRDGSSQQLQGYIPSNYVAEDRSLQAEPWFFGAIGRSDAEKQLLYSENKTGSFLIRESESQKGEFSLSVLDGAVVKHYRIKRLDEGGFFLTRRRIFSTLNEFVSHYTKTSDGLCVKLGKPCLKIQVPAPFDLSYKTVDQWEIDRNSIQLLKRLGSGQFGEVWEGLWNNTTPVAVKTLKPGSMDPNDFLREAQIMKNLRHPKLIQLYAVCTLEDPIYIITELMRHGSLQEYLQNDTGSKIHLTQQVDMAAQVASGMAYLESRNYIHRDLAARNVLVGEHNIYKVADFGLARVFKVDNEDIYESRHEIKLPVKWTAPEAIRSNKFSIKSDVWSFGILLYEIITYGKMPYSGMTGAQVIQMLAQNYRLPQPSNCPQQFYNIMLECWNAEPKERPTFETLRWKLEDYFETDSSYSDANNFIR
Chain of Serine/threonine-protein kinase pim-1 (Homo sapiens) (P11309 whole entry, looked up): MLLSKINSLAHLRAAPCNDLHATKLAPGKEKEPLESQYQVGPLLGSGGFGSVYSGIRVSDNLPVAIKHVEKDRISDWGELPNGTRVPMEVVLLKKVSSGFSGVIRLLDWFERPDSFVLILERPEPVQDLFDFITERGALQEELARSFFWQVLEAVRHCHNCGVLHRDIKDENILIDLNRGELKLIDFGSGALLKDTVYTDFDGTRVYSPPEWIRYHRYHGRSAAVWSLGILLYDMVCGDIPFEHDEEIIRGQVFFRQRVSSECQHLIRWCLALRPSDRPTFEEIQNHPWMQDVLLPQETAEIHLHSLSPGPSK

As for `C[S+]([O-])c1ccc(-c2nc(-c3ccc(F)cc3)c(-c3ccncc3)[nH]2)cc1` (stereo unspecified), the residual activity came out at 71% in assay [1]; 17% in [2]; 109% in assay [3]; 106% in assay [4]; 84% in assay [5]; 97% in assay [6]. In addition, the residual activity in assay [7] is 125%; in assay [8] it was 96%; in assay [9], 107%.

Consider `c1cc(-c2cnn3cc(-c4ccc(OCCN5CCCCC5)cc4)cnc23)ccn1`, for which the residual activity in assay [1] worked out at 65%; in [2] it was 7%; in [3] it was 34%; in assay [4] it was 4%; in assay [5] it was 104%; in [6], 60%. Moreover, the values for the residual activity in [7] and in assay [8] were 117% and 127%, respectively.

On to `CCc1nc(-c2ccc(OC)cc2)[nH]c1-c1ccncc1`, for which the residual activity in assay [1] was 102%; in [2] it was 100%; in assay [3], 103%; in [4], 105%; in assay [7], 126%; in assay [8], 125%.

Regarding `CC(C)(C)c1cc(C=C(C#N)C#N)cc(Br)c1O`, the residual activity was 100% in [1]; 76% in assay [2]; 115% in assay [3]; 106% in assay [4]; 51% in [6]; 105% in assay [9]. Further, the residual activity in assay [10] came to 104%.

For the molecule `COc1ccc2c(c[n+](C)c3c4cc5c(cc4ccc23)OCO5)c1OC`, the residual activity in assay [1] turned out to be 94%; in [2] it was 69%; in assay [3], 111%; in assay [4], 96%; in assay [5], 93%; in assay [6], 93%. For the same molecule, the residual activity in [7] worked out at 86%; in assay [8], 88%; in assay [9], 100%; in [10], 95%.

Take `O=C1Nc2ccc3ncsc3c2/C1=C/c1c[nH]cn1`: the residual activity in assay [1] was found to be 83%; in assay [2], 33%; in [3], 47%; in [4], 10%; in assay [5], 26%; in assay [6], 5%. In addition, the residual activity amounted to 13% in [7], 3% in [8], 53% in assay [9] and 11% in assay [10].

In the case of `COc1ccc2c(c1)/C(=C/c1cnc[nH]1)C(=O)N2`, the residual activity in assay [4] amounted to 22%; in assay [5], 66%; in assay [6] it was 32%; in assay [7], 69%; in [8], 19%; in [10], 52%.

For the molecule `O=C1NC(=O)c2c1c1c3ccccc3n3c1c1c2c2ccccc2n1C1CCC3O1`, the residual activity was 71% in [1]; 66% in [2]; -2% in assay [5]; 1% in assay [6]; 6% in assay [7]; -2% in assay [8]. For the same molecule, the residual activity worked out at 38% in [9] and 45% in [10].

Turning to `COC(=O)[C@@]1(O)C[C@H]2O[C@]1(C)n1c3ccccc3c3c4c(c5c6ccccc6n2c5c31)C(=O)NC4`, the residual activity is 25% in [1]; 6% in assay [2]; 0% in [3]; 1% in assay [4]; 10% in assay [5]; 1% in [6]. Besides, the residual activity was 2% in [7], -2% in [8], 31% in assay [9] and 5% in [10].

Turning to `N/C(=N\[N+](=O)[O-])N/N=C\c1ccc(-c2cccc([N+](=O)[O-])c2)o1`, the figures for the residual activity in [9] and in assay [10] were 88% and 87%, respectively.

In the case of `CC(C)[C@H](CO)Nc1nc(Nc2cccc(Cl)c2)c2ncn(C(C)C)c2n1`, the residual activity in assay [1] was 59%; in assay [2], 9%; in assay [3], 122%; in [4] it was 82%; in [5], 100%; in assay [6] it was 68%. Besides, the residual activity in assay [7] worked out at 116%; in [8] it was 122%; in assay [9] it was 87%; in assay [10] it was 89%.

As to `COc1cc2ncnc(Nc3ccc(OCc4ccccc4)cc3)c2cc1OC`, the residual activity in assay [1] came to 98%; in assay [2], 123%; in assay [3] it was 98%; in assay [4], 113%; in [5] it was 99%; in assay [6], 90%. For the same molecule, the residual activity was found to be 110% in [7], 105% in [8], 107% in assay [9] and 100% in [10].

As to `O=C1c2ccccc2-c2nc3nnnn3nc21`, the residual activity worked out at 103% in [3], 120% in assay [4], 104% in [7] and 108% in assay [8].

`O=c1[nH]c2ccccc2n1C1CCN(Cc2ccc(-c3nc4cc5[nH]cnc5cc4nc3-c3ccccc3)cc2)CC1`: the residual activity in [1] stood at 99%; in assay [2], 107%; in assay [3], 101%; in assay [4], 53%; in assay [5] it was 88%; in assay [6], 87%. Besides, the residual activity in [7] stood at 85%; in assay [8] it was 98%; in assay [9] it was 102%; in assay [10], 97%.

For `O=[N+]([O-])/C=C/c1ccc2c(c1)OCO2`, the residual activity in [1] was determined as 105%; in assay [2], 105%; in assay [3], 105%; in assay [4], 114%; in assay [5], 79%; in assay [6], 85%. In addition, the residual activity in [7] worked out at 134%; in [8] it was 110%; in assay [9] it was 101%; in assay [10], 103%.

As to `CCn1cnc2c(Nc3cccc(Cl)c3)nc(N[C@@H]3CCCC[C@@H]3N)nc21`, the residual activity in [1] is 43%; in [2], 8%; in assay [3], 78%; in assay [4], 29%; in assay [5] it was 94%; in assay [6] it was 23%. For the same molecule, the residual activity in assay [7] turned out to be 97%; in assay [8], 39%; in [9], 57%; in assay [10] it was 13%.

Turning to `COc1cc(OC)c(/C=C2\C(=O)Nc3ccccc32)c(OC)c1`, the residual activity in assay [1] is 90%; in assay [2], 99%; in assay [6] it was 75%; in [7], 137%; in assay [9], 81%; in assay [10] it was 86%.

What is called residual activity is the signal under treatment as a percentage of the control signal.
